# Assay results: ChEMBL document CHEMBL3988442, “University of Dundee, Small-Polar-MMV Screening Library” (2021)
# About 1,000 (1.4%) of roughly 69,000 compounds showed an effect of 50% or more. Many of the other results were omitted from the sample, so strong results are more common in it than they were.
# Test system: Leishmania donovani
# Assay: Leishmania intramacrophage assay
# Type: functional, organism-based
# Design: scale not given: in the data most compounds retested in dose-response had high values
smiles,measurement,setting,value
O=C(NCc1ccco1)[C@H]1CC[C@@H]2[C@@H](CCN2Cc2nccs2)O1.O=C(O)C(F)(F)F,Percent Effect,"30.3 µM, […]",-4.08%
COCC[C@]1(O)CCN(Cc2nc(C(C)C)cs2)C[C@H]1C,Percent Effect,"30.3 µM, […]",-0.9404%
COCCn1ccnc1CN(Cc1ccccn1)Cc1sccc1C,Percent Effect,"30.3 µM, […]",60.02%
COCCN(Cc1ccccn1)Cc1sccc1C,Percent Effect,"30.3 µM, […]",0.646%
COCCN(Cc1sccc1C)Cc1nccn1CCOC,Percent Effect,"30.3 µM, […]",16.06%
CS(=O)(=O)c1ccccc1-n1cc(NC(=O)CC2C=CCC2)cn1 (stereo unspecified),Percent Effect,"30.3 µM, […]",4.466%
CC(C)(C)CC(=O)Nc1cnn(-c2ccccc2S(C)(=O)=O)c1,Percent Effect,"30.3 µM, […]",13.51%
CN(CC(=O)Nc1cnn(-c2ccccc2S(C)(=O)=O)c1)C1CC1,Percent Effect,"30.3 µM, […]",52.47%
CC(C)c1cc(=O)[nH]c(-c2ccccc2CN2CCCCCC2)n1,Percent Effect,"30.3 µM, […]",1.494%
CCCc1nc2c(c(C)c(C)n2Cc2ccccn2)c(N)c1CC,Percent Effect,"30.3 µM, […]",98.46%
Cc1c(C)n(Cc2ccccn2)c2nc3c(c(N)c12)CCCC3,Percent Effect,"30 µM, 30.03 µM",-5.276%
CCc1nc2c(c(C)c(C)n2Cc2cccnc2)c(N)c1C,Percent Effect,"30.3 µM, […]",13.69%
Cc1c(C)n(Cc2ccncc2)c2nc3c(c(N)c12)CCCC3,Percent Effect,"30.3 µM, […]",9.739%
CCCc1nc2c(c(C)c(C)n2Cc2ccncc2)c(N)c1CC,Percent Effect,"30.3 µM, […]",13.89%
CCCc1nc2c(c(C)c(C)n2Cc2cccnc2)c(N)c1CC,Percent Effect,"30.3 µM, […]",64.41%
O=C(Cc1ccon1)N1CCN(c2ccc(F)cc2Cl)CC1,Percent Effect,"30.3 µM, […]",4.988%
CNC(=O)c1cnn2c(C3CCCN3C)ccnc12 (stereo unspecified),Percent Effect,"30.3 µM, […]",-0.3512%
CCN1CCC2(CCN(c3ncccn3)CC2)C1=O.O=C(O)C(F)(F)F,Percent Effect,"30.3 µM, […]",-8.891%
Cc1cc(C(=O)NCC(C)C)nn1C,Percent Effect,"30.3 µM, […]",3.079%
Cc1ccc(F)c(OC2CCCN(c3cnn(C)c3)C2=O)c1 (stereo unspecified),Percent Effect,"30.3 µM, […]",1.572%
CN(Cc1nccn1C)S(=O)(=O)Cc1cccc(C#N)c1,Percent Effect,"30.3 µM, […]",3.121%
Cc1c[nH]c(C2CCCN(Cc3ccccc3C(=O)O)C2)n1.O=CO (stereo unspecified),Percent Effect,"30.3 µM, […]",-7.994%
CC(=O)N1CCCN(C(=O)NCCNc2cnccn2)CC1,Percent Effect,30 µM,10.17%
Cc1cccc(CN2C[C@@H]3OCCN(c4ccnc(N(C)C)n4)[C@@H]3C2)c1.O=C(O)C(F)(F)F,Percent Effect,"30.3 µM, […]",-2.723%
CN(C)c1nccc(N2CCO[C@H]3CN(Cc4nccn4C)C[C@H]32)n1.O=C(O)C(F)(F)F,Percent Effect,"30.3 µM, […]",22.89%
CCc1ccc(CN2C[C@@H]3OCCN(c4ccnc(N(C)C)n4)[C@@H]3C2)o1.O=C(O)C(F)(F)F,Percent Effect,"30 µM, 30.03 µM",55.16%
CCc1cc(CNC(=O)C2CCCN(C(=O)NCC(C)C)C2)[nH]n1 (stereo unspecified),Percent Effect,"30.3 µM, […]",-11.81%
Cn1nc2c(cc1=O)CN(Cc1coc(-c3ccccc3)n1)CC2,Percent Effect,"30.3 µM, […]",18.82%
Cc1ccc(-c2nc(CN3CCc4nn(C)c(=O)cc4C3)co2)cc1,Percent Effect,"30 µM, 30.03 µM",21.01%
CCn1nc2c(cc1=O)CN(Cc1coc(-c3ccccc3)n1)CC2,Percent Effect,"30.3 µM, […]",51.53%
Nc1cc2c(nn1)CCN(C(=O)CC1CCCCC1)C2,Percent Effect,30 µM,25.14%
CCOC(=O)C1(Cc2ccccc2)CCCN(Cc2nccn2CC)C1 (stereo unspecified),Percent Effect,"30.3 µM, […]",51.2%
CCOC(=O)C1(Cc2cccc(OC)c2)CCCN(Cc2ncc[nH]2)C1 (stereo unspecified),Percent Effect,"30.3 µM, […]",-0.9604%
CCOC(=O)C1(CCOC)CCCN(Cc2nccn2CC)C1 (stereo unspecified),Percent Effect,"30.3 µM, […]",-5.772%
CN(C)C(=O)CNC(=O)c1ccc(Cl)cc1F,Percent Effect,"30 µM, 30.03 µM",-10.55%
Br.Cc1ccc(N(CC(=O)c2ccc(Br)cc2)C2=NCCCCC2)cc1,Percent Effect,"30 µM, 30.03 µM",57.51%
Br.O=C(CN(C1=NCCCC1)c1ccccc1)c1ccccc1,Percent Effect,"30 µM, 30.03 µM",-5.499%
COc1ccc(CN(Cc2c[nH]cn2)CC2CCCO2)c(OC)c1.O=C(O)CC(O)(CC(=O)O)C(=O)O (stereo unspecified),Percent Effect,"30.3 µM, […]",20.29%
Cc1noc(C)c1CN1CCc2ncnc(-c3cccnc3)c2CC1.O=C(O)C(F)(F)F.O=C(O)C(F)(F)F,Percent Effect,"30.3 µM, […]",26.97%
Cc1sc2ncnc(N3CCC(N(C)Cc4cnn(C)c4)CC3)c2c1C,Percent Effect,"30.3 µM, […]",50.06%
Cc1cc2c(N3CCC(N(C)CCc4cnn(C)c4)CC3)ncnc2s1,Percent Effect,"30.3 µM, […]",2.228%
Cc1cc2c(N3CCC(N(C)Cc4cnn(C)c4)CC3)ncnc2s1,Percent Effect,"30.3 µM, […]",31.66%
Cc1oc(C)c(C(=O)Nc2ccccn2)c1C,Percent Effect,"30.3 µM, […]",0.1995%
Cc1cc(N2CCc3c(ncn3C)C2)n2nc(C(F)(F)F)nc2n1,Percent Effect,"30.3 µM, […]",17.99%
COCCn1cncc1CN1CCCC(C)(c2ccccc2)C1 (stereo unspecified),Percent Effect,"30.3 µM, […]",-2.364%
CC1(c2ccccc2)CCCN(Cc2cncn2C2CC2)C1 (stereo unspecified),Percent Effect,"30.3 µM, […]",33.62%
CC1(c2ccccc2)CCCN(Cc2cncn2C2CCCC2)C1 (stereo unspecified),Percent Effect,"30.3 µM, […]",95.34%
Cc1ccc(C2(CN(C)Cc3sccc3C)CCNCC2)nc1,Percent Effect,"30.3 µM, […]",56.47%
Cc1ccc(C2(CN(C)Cc3snnc3C)CCNCC2)nc1,Percent Effect,"30.3 µM, […]",37.33%
Cc1ccc(C2(CN(C)Cc3c(C)nn(C)c3C)CCNCC2)nc1,Percent Effect,"30.3 µM, […]",37.1%
Cc1cccc(-c2noc(CN3CCCC(Cn4cncn4)C3)n2)c1 (stereo unspecified),Percent Effect,"30 µM, 30.03 µM",23.08%
